Hits are enriched below; roughly 7.8% of the tested compounds scored in any of these assays.
LASV entry inh: inhibitors of Lassa virus binding or cell entry; Potency, µM (top dose mostly 37.9 µM), actives largely listed as inhibitors; Lassa virus pseudotype entry inhibition, cell reporter; AID 540256; 300,000 tested, 1.2% active; calls by dose curve; tested in HEK293 cells; also: nearly all actives have a fitted effect of over 50% in size
HCV inhibitor: inhibitors of hepatitis C virus infection. Huh7.5.1 HCVcc-Cre infection, luciferase reporter, 44 h. AID 651820. Potency, µM (highest dose often 41.8 µM), hits mostly inhibitors. 340,000 tested, 3.4% active; active = well fitted inhibition curve with a large enough effect; inconclusive = small, poorly fitted or top-dose-only effect, or another doubt; inactive = no such curve, though single readings can be large or run the other way
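After 44 h co-culture of compound, cells and HCVcc-Cre (~0.5 moi), substrate is added for 15 min at room temperature and luciferase measured over 15 sec. Cells were seeded at 1,000/well and pre-cultured 4 h.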
Vaccinia Venus: inhibitors of vaccinia virus (Venus reporter) | Vaccinia virus Venus reporter expression, fluorescence | Potency, µM (highest dose often 36.5 µM), most hits filed as inhibitors | 330,000 tested, 0.46% active; calls by dose curve; tested in A549 cells; also: nearly all actives have a fitted effect of over 30% in size
Marburg entry inh: inhibitors of Marburg virus binding or cell entry. Marburg virus pseudotyped entry inhibition, cell reporter. Potency, µM (highest dose often 37.8 µM), usual class: inhibitors. 300,000 tested, 1.8% active; calls by dose curve; tested in HEK293 cells
HCMV antiviral: inhibitors of human cytomegalovirus; HFF cells, HCMV-luciferase reporter, 72 h; stronger effect = lower value; activity change, negative = inhibition, % at 57.5 µM; 410,000 tested, 4.5% active; AID 1259415; in the data active = activity change below about -60%; inconclusive = no clear call, values can overlap the other calls; inactive = above about -39%
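After 16 h attachment at 37C, HFF cells received test compound and HCMV-luciferase (1 PFU/cell); reporter luminescence read 72 h later, data normalized against buffer-only and known inhibitor Salinomycin.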
VACV mCherry inh: inhibitors of vaccinia virus infection (mCherry reporter signal); 310,000 tested, 0.63% active; Potency, µM (top dose mostly 36.5 µM), hits mostly inhibitors; Vaccinia virus mCherry reporter infection, fluorescence; calls by dose curve; tested in A549 cells; also: nearly all actives have a fitted effect of over 35% in size
Each line names hits and unclear results; the compound was inactive in the other large screens; ! = not active in a repeat.

O=C(C1CCC(CNS(=O)(=O)c2ccccc2)CC1)N1CCCCC1 (stereo not given)	LASV entry inh inconclusive
CCOc1ccc(/C=N/NC(=O)c2[nH]c3ccc(C)cc3c2C)cc1	LASV entry inh inconclusive, HCV inhibitor inconclusive, Marburg entry inh inconclusive
Cc1n[nH]c2ccc(Br)cc2c1=O	none (no result: LASV entry inh, HCV inhibitor, Marburg entry inh)
CCOc1ccc(NC(=O)CN2C(=O)CSc3ccc(S(=O)(=O)N4CCCC4)cc32)cc1	HCV inhibitor inconclusive, HCMV antiviral active (no result: LASV entry inh, Vaccinia Venus, Marburg entry inh, VACV mCherry inh)
COc1ccc(CN2C3CCCC2CC(NC(=O)Nc2cccc(C)c2)C3)cc1 (stereo not given)	LASV entry inh inconclusive, HCV inhibitor inconclusive, Marburg entry inh 4.6µM
COC(=O)NNC(=O)COc1ccc(Cl)cc1	LASV entry inh inconclusive, HCMV antiviral -108.4 (no result: Vaccinia Venus, VACV mCherry inh)
Cc1cc(C)cc(NC(=O)CN2CCC(NC(=O)Cc3ccccc3)CC2)c1	none
O=C(OCc1cnc(Cl)s1)c1ccccc1Cl	none (no result: VACV mCherry inh)
COc1ccc(S[C@]2(c3nc(C)no3)CC(=O)N(P(=O)(OC)OC)[C@@H]2c2ccc(OC)cc2)cc1	none (no result: LASV entry inh, HCV inhibitor, Vaccinia Venus, Marburg entry inh, VACV mCherry inh)
COc1ccc(OC)c(CCNC(=O)CCn2c(=O)c3cccn3c3cccnc32)c1	HCMV antiviral inconclusive (no result: HCV inhibitor, Marburg entry inh)
CCc1cc(-c2n[nH]c(C)c2-c2nc3ccccc3n2C)c(O)cc1O	LASV entry inh inconclusive, HCV inhibitor inconclusive, Marburg entry inh inconclusive, HCMV antiviral -71.4
COc1ccc(NC(=O)c2ccc(S(=O)(=O)N(C)c3ccccc3)cc2)cn1	HCV inhibitor inconclusive, HCMV antiviral -61.6 (no result: LASV entry inh, Vaccinia Venus, Marburg entry inh, VACV mCherry inh)
COc1ccccc1N1CCN(C(c2cc3ccc(C)cc3[nH]c2=O)c2nnnn2C2CCCC2)CC1 (stereo not given)	Marburg entry inh 13µM (no result: Vaccinia Venus, VACV mCherry inh)
CC1CC(N(C(=O)c2ccc(Cl)cc2)c2ccccc2)c2ccccc2N1C(=O)c1ccco1 (stereo not given)	LASV entry inh 20µM, HCV inhibitor 10µM, Vaccinia Venus inconclusive, Marburg entry inh inconclusive (no result: VACV mCherry inh)
O=C(Nc1cc2c3c(c1)CC(=O)N3CCC2)c1ccc(Br)cc1	none
COc1ccccc1N1CCN(C(=O)c2sc3nc(-c4ccccc4)cn3c2C)CC1	HCV inhibitor 11µM!, Vaccinia Venus inconclusive, Marburg entry inh inconclusive, VACV mCherry inh inconclusive
O=C(COc1ccc(F)cc1Cl)Nc1cccc(S(=O)(=O)N2CCCC2)c1	HCV inhibitor 10µM (no result: LASV entry inh, Vaccinia Venus, Marburg entry inh, VACV mCherry inh)
O=C(CN1CCN(Cc2ccc3c(c2)OCO3)CC1)Nc1cc(S(=O)(=O)N2CCCC2)ccc1Cl	HCV inhibitor 6.3µM, Marburg entry inh inconclusive, HCMV antiviral inconclusive
CN1CCCC(CN2c3ccccc3Sc3ccccc32)C1 (stereo not given)	HCV inhibitor inconclusive (no result: LASV entry inh, Marburg entry inh)
O=C(COc1ccccc1[N+](=O)[O-])Nc1cccc(S(=O)(=O)N2CCCC2)c1	LASV entry inh inconclusive, HCV inhibitor inconclusive, Marburg entry inh inconclusive, HCMV antiviral inconclusive
CCN1CCN(CC(=O)Nc2ccc(Cl)c(S(=O)(=O)N(C)C)c2)CC1	none (no result: LASV entry inh, Vaccinia Venus, Marburg entry inh, VACV mCherry inh)
O=C(C1CC(=O)N(C2CCCC2)C1)N1CCC(Cc2ccccc2)CC1 (stereo not given)	HCV inhibitor inconclusive, HCMV antiviral -65.2
Nc1nc(Cl)c(C=O)c(N2CCCCC2)n1	LASV entry inh inconclusive, HCV inhibitor 10µM, HCMV antiviral inconclusive
CC(C)c1nn2c(=O)cc(COC(=O)c3ccc(NC(=O)CCc4ccccc4)cc3)nc2s1	none (no result: HCV inhibitor, Marburg entry inh)
Cc1ccc(C(=O)N2CCn3c(nnc3C(=O)NCC3CC3)C2)cc1F	none (no result: LASV entry inh, HCV inhibitor, Vaccinia Venus, Marburg entry inh, VACV mCherry inh)
CC(=O)Nc1ccc(S(=O)(=O)Nc2nc3ccccc3nc2Nc2ccc3ccccc3c2)cc1	LASV entry inh inconclusive
O=C(NNc1ncnc2c1cnn2-c1cccc(Cl)c1)c1ccco1	none (no result: LASV entry inh, Vaccinia Venus, Marburg entry inh, VACV mCherry inh)
CCc1ccc(OCC(=O)NC(NC(=S)Nc2ccccc2)C(Cl)(Cl)Cl)cc1 (stereo not given)	LASV entry inh inconclusive, HCV inhibitor inconclusive, Vaccinia Venus inconclusive, Marburg entry inh inconclusive, VACV mCherry inh inconclusive
CCOc1cc(NC(=S)NCCCN(C)C)c(OCC)cc1NC(=O)c1cccs1	HCV inhibitor inconclusive, Marburg entry inh inconclusive, HCMV antiviral -64.1
O=[N+]([O-])c1ccc(O)c(C2CCCCC2)c1	LASV entry inh inconclusive, HCV inhibitor inconclusive, Vaccinia Venus inconclusive, Marburg entry inh inconclusive, HCMV antiviral -94, VACV mCherry inh inconclusive
O=C1c2ccc([N+](=O)[O-])cc2C(=O)N1c1ccc(Cl)cn1	none (no result: LASV entry inh, Vaccinia Venus, Marburg entry inh, VACV mCherry inh)
CC1CCN(CC(CS(=O)(=O)c2ccc([N+](=O)[O-])cc2)N2CCC(C)CC2)CC1 (stereo not given)	HCV inhibitor 5µM, Vaccinia Venus inconclusive, HCMV antiviral -62, VACV mCherry inh inconclusive (no result: LASV entry inh, Marburg entry inh)
CCC(C)OC(=O)/C(C#N)=C\c1ccc(-c2ccccc2Cl)o1 (stereo not given)	none (no result: HCV inhibitor, Marburg entry inh)
COP(=O)(OC)/C(C=O)=N/Nc1ccc([N+](=O)[O-])cc1	none
O=C1c2ccccc2C(Nc2cccc(C(F)(F)F)c2)N1Cc1ccco1 (stereo not given)	LASV entry inh inconclusive, HCV inhibitor inconclusive, Vaccinia Venus inconclusive, Marburg entry inh 14µM
Cc1ccc(NS(=O)(=O)c2cccc3cccnc23)c(Br)c1	HCMV antiviral -82
COc1ccc(CNCC(O)COc2cccc3c2OC(C)(C)C3)cc1 (stereo not given)	LASV entry inh inconclusive, HCV inhibitor inconclusive, Marburg entry inh inconclusive, HCMV antiviral -64.2, VACV mCherry inh inconclusive
CCC(=O)c1c(NCCc2ccccc2)cc(C)oc1=O	HCV inhibitor inconclusive, HCMV antiviral -98.2 (no result: Vaccinia Venus, VACV mCherry inh)
CCOC(=O)c1c(C)[nH]c(C(=O)OCC(=O)Nc2sccc2C(N)=O)c1C	LASV entry inh inconclusive, HCV inhibitor 2.8µM, Vaccinia Venus inconclusive, Marburg entry inh 2.2µM, HCMV antiviral -68

Screening results (PubChem)
